# Hit rate of the full screen: of about 38,000 compounds, about 1,200 (3.2%) showed an effect of 50% or more. The median lay at about -58%. Shown is part of a subset that was picked to be rich in strong results.
# Tested on: Plasmodium falciparum
# Experiment: Calibr Malaria Delayed Death Assay SOP
# Type: functional, organism-based
# Design: scale not given: in the data most compounds retested in dose-response had high values
# Details: concentration 4.99e-06 (unit not given; other assays of the set use mol/L)
row,SMILES,Percent Effect [%]
1,O=C(Cc1cccnc1)NCCSc1ccccc1F,-31.8
2,c1csc(C(CNCc2cccc3c2OCO3)N2CCOCC2)c1 (centres undefined),39.98
3,COc1ncccc1C(Cc1ccsc1)NC(=O)Cn1cccnc1=O (centres undefined),-43.2
4,CCSCc1cccc(NCc2cccnc2)c1,-120.6
5,O=C(Nc1cccnc1N1CCSCC1)c1ccc2c(c1)CCC2,-3.12
6,Cc1cnc(N2CCC3(CC2)CC3CN(C)Cc2cccnc2)nc1.O=C(O)C(F)(F)F.O=C(O)C(F)(F)F (centres undefined),-34.71
7,Cc1cc(N2CCCN(c3ccnc(C)c3)CC2)ccn1,-92.15
8,CCn1cc(NC(=O)C2CCN(Cc3ccccc3)CC2)cn1,-64.73
9,FC1(F)CCNCC12CCN(c1ncccn1)C2 (centres undefined),17.29
10,COc1ccccc1CC(C)N(C)CCS(C)(=O)=O (centres undefined),-4.563
11,Cc1nc(CN2CCC23CCN(Cc2ccco2)CC3)cs1,-38.18
12,CC[C@H](C)[C@H](NC(=O)c1cccc(-n2cnnn2)c1)C(=O)OC,-118.3
13,CN1CCCN(c2nccc(-c3cncnc3C3CCCCC3)n2)CC1,59.73
14,CN1CCC(N(C)C(=O)Nc2ccc(Cl)cc2)CC1,-68.4
15,CC(=O)c1c(O)n(C)c2ccc(F)cc12,-135.9
16,Cc1cccc2nc(CNCc3cccc4c3OCCCO4)cn12,46.47
17,Clc1ccc(OCCNC2(c3ccc(Br)cc3)CCOCC2)cc1,8.374
18,CCN1CCN(C2CCN(Cc3nnc(C(C)C)o3)CC2)C1=O,-127.6
19,O=C(NS(=O)(=O)c1ccc(Cl)cc1F)c1cccc2c1OCCO2,-91.83
20,O=C(CCc1ccco1)N1CCCN(Cc2cscn2)CC1,-137.4

row,SMILES,Percent Effect [%]
1,Cl.NC(C(=O)N1CCSc2ccccc2C1)c1ccccc1 (centres undefined),59.31
2,CC(C)C(C)NC(=O)Nc1cccc2c1CCN(S(C)(=O)=O)C2 (centres undefined),-62.13
3,Cc1occc1CNc1ncccc1S(N)(=O)=O,-160.3
4,COCCN1CCC2(CC1)CC(NCc1ccc(C)s1)c1ccccc12.O=C(O)C(F)(F)F.O=C(O)C(F)(F)F (centres undefined),76.07
5,Cc1cc(NCCC(=O)NC2CCCCC2)nc(-c2ccncc2)n1,-22.05
6,Cn1cc(C2CC(=O)NC23CCN(C(=O)C2CC=CC2)CC3)cn1 (centres undefined),-79.79
7,O=C(NC1CC1)C1CCCN(c2cccc(C(F)(F)F)n2)C1 (centres undefined),11.64
8,N#Cc1ccc(CN2CCNC(=O)C2c2cccs2)cc1 (centres undefined),-98.76
9,Cc1ccc(CN(CCN(C)C)Cc2nc3ccccc3[nH]2)s1,60.93
10,O=C(Nc1cnccn1)[C@H]1CC[C@@H]2[C@@H](CCN2Cc2ccccn2)O1.O=C(O)C(F)(F)F,-97.13
11,Cl.Cn1ncc2c1CCCC2NCc1cccc(F)c1 (centres undefined),10.36
12,CCC(C)N1CCc2nc(N3CCCC3)nc(NC(C)C)c2C1 (centres undefined),77.92
13,CCCN(CCC)C(=O)c1cnn(C)c1C,-133.3
14,CCc1cnc(C)nc1NCCN1CCOCC1,-14.69
15,O=C(CN1CCCS1(=O)=O)Nc1ccc(OC2CCCC2)cc1,-131
16,COCC(=O)NC1CC2(CCN(CCN(C)C)CC2)c2ccccc21 (centres undefined),-44.07
17,c1cc(CNCCc2cn3ccccc3n2)c2c(c1)OCCCO2,-61.04
18,CN(Cc1cccc(F)c1)C1CCN(CCc2ccccn2)CC1,-78.69
19,CNC(=O)c1cc2c(nc1NCC(C)C)CCN(c1ccncn1)CC2.O=C(O)C(F)(F)F,13.05
20,Cc1nc(NC2(CN3CCCCC3)CCCCC2)c2cnn(C)c2n1,54.86

row,SMILES,Percent Effect [%]
1,Cc1ccc(CNC(=O)CN2CCN(CCO)CC2)s1,-40.21
2,O=C(O)C(F)(F)F.O=C(O)C(F)(F)F.c1coc(CN2C[C@@H]3OCCN(CC4CCCO4)[C@@H]3C2)c1 (some centres undefined),-57.01
3,O=C(O)C(F)(F)F.O=C(O)C(F)(F)F.O=C(O)C(F)(F)F.O=C(O)C(F)(F)F.c1cc(CN2C[C@@H]3OCCN(CCN4CCCC4)[C@@H]3C2)ccn1,-114.9
4,COc1cccc(CNCc2ccccc2Cl)c1O,76.29
5,CO[C@H]1CC[C@H]2[C@H]1OCCN2Cc1ccc(F)cc1.O=C(O)C(F)(F)F,-88.16
6,CCN(CCO)Cc1ccc(Br)c2cccnc12,54.32
7,Cc1csc2c(N3CCC(NCCCc4ccncc4)CC3)ncnc12,63.19
8,COCCOCC(=O)NC1CCN(c2ccccn2)CC1,-21.4
9,COCCNC(=O)c1nc(-c2ccc3cc[nH]c3c2)no1,-158.8
10,CCOC(=O)Cc1csc(NC(=O)c2cc(=O)c(OC)c[nH]2)n1,-55.6
11,O=C(Nc1ccccc1Oc1cccc(F)c1)C1CCS(=O)(=O)C1 (centres undefined),-81.74
12,COc1cc(C)ccc1OCCN1CC[C@@]2(O)CCNC[C@H]2C1,-90.26
13,CNc1nc(C)c(C(=O)N2C[C@@H](C(=O)O)[C@H](C3CC3)C2)s1,-129.8
14,Cc1cccc(CN2CCC3(CCCN(Cc4cnn(C)c4)C3)C2)n1.O=C(O)C(F)(F)F.O=C(O)C(F)(F)F (centres undefined),-27.4
15,CN(C(=O)Cn1nc(-c2ccc(Cl)cc2)ccc1=O)C1CCS(=O)(=O)C1 (centres undefined),1.296
16,O=C(c1scc2c1OCCO2)N1CCOC(CCc2ccccc2)C1 (centres undefined),88.31
17,Cc1cc(C(O)CCNS(=O)(=O)c2ccc(Cl)s2)c(C)o1 (centres undefined),-41.19
18,c1coc(-c2nnc(CN(Cc3cccs3)CC3CCCO3)o2)c1 (centres undefined),-56.15
19,CC(C)n1cnnc1CN(C)C(=O)Cn1ccc2ccccc2c1=O,-90.48

# From ChEMBL document CHEMBL3988442, “University of Dundee, Small-Polar-MMV Screening Library” (2021)
